In PubChem BioAssay (Tox21):
Values without a mark were called inactive. Calls of active or inactive are those of the source. Calls come from the whole dose curve; as a rule, active = well fitted curve in the direction sought with a large enough effect in the repeat runs; inconclusive = weak or mixed curves; inactive = flat fitted curve, though single readings scatter.

Experiment: qHTS assay to test for compound auto fluorescence at 535 nm (green) in HEK293 cells (AID 720680)
Conditions: green autofluorescence 485/535 nm; series mostly up to 91.3 µM
Source text: U.S. Tox21 Program National Center for Advancing Translational Sciences [NCATS] NIH Chemical Genomics Center [NCGC] U.S. Environmental Protection Agency [EPA] National Institutes of Environmental Health Sciences [NIEHS] National Toxicology Program [NTP] U.S. Food and Drug Administration [FDA] Tox21 Assay Overview: Compound auto fluorescence often interferes with screening of the compound library against various biological targets and signaling pathways. Some of these compounds may have fluorophoric properties. Such properties may interfere with the assay outputs resulting in false positives and/or negatives. To decrease such complications and ensure the compound activities are relevant in terms of biological response, the Tox21 10K compound library was screened for auto fluorescence. From the fluorophores used as reporter signals in our screening assays, the auto fluorescence equivalencies of compounds against three fluorophores have been evaluated: Triamterene, Fluorescein and Rose Bengal sodium for blue, green and red fluorescence, respectively. The fluorescence intensities were measured using Excitation/Emission wavelengths at 405/460nm, 485/535nm and 540/590nm for blue, green and red labels, respectively. This assay includes the green fluorescence data.
Tox21 Assay Protocol Summary: 2,000 HEK293 cells in 5 uL of culture medium containing 10% dialyzed FBS per well were dispensed into black wall/clear bottom 1536-well plates using a Multidrop Combi Dispenser (Thermo Scientific). The assay plates were incubated for 4-5 hr at 37C to allow cell attachment to the well bottom, followed by the transfer of 23 nL compound or DMSO vehicle by a pintool work station (Kalypsys, San Diego, CA). After the assay plates were incubated overnight at 37C and 5% CO2, fluorescence intensities in the assay plates were measured by an Envision (PerkinElmer, Shelton, CT) plate reader using three labels for measuring blue, green and red fluorescence at […] 460, 535 and 590nm respectively.
% is set by controls: 0 for no effect and ±100 for the full control effect.

Question: With `CC(=O)OCC(=O)[C@@]1(O)[C@H](OC(C)=O)C[C@H]2[C@@H]3CCC4=CC(=O)C=C[C@]4(C)[C@@]3(F)[C@@H](O)C[C@@]21C` as the molecule, how does the outcome read?
Answer: Its outcome is “inactive”.

Question: Which outcome does the source give for `COC(=O)CCC(=O)O` here?
Answer: The outcome was “inactive”.

Question: For `NC(=O)NNC(N)=O`, which outcome is on record?
Answer: The outcome was “inactive”.

Question: Which outcome does the source give for `CN(C)CCOCCN(C)CCO` here?
Answer: The outcome was “inactive”.

Question: With `CNC(=O)C(c1ccccc1)c1ccccc1` as the molecule, how does the outcome read?
Answer: Its outcome is “inactive”.

Question: For `CC(C)c1ccccc1O`, which outcome is on record?
Answer: The outcome was “inactive”.

Question: For `CC(C)CCO`, which outcome is on record?
Answer: Its outcome is “inactive”.

Question: Which outcome does the source give for `O=C(O)c1ccccc1C(=O)Nc1ccc(S(=O)(=O)Nc2nccs2)cc1` here?
Answer: The outcome was “inactive”.

Question: With `C/C=C(\C)C(=O)OCC/C=C\CC` as the molecule, how does the outcome read?
Answer: The outcome was “inactive”.

Question: With `CCCCC(=O)N(C)C` as the molecule, how does the outcome read?
Answer: The outcome was “inactive”.

Question: Which outcome does the source give for `CCC(C)(C)C1CCC(=O)CC1` here?
Answer: The outcome was “inactive”.

Question: For `CCCCCCCCCCC`, which outcome is on record?
Answer: The outcome was “inactive”.

Question: For `CCN1CN(CC)CN(CC)C1`, which outcome is on record?
Answer: The outcome was “inactive”.

Question: For `Oc1ccccc1Cc1ccccc1O`, which outcome is on record?
Answer: The outcome was “inactive”.

Question: For `FC(F)(F)c1ccc(Cl)cc1Cl`, which outcome is on record?
Answer: The outcome was “inactive”.

Question: With `CCS(=O)(=O)CCn1c([N+](=O)[O-])cnc1C` as the molecule, how does the fluorescence, % of fluorescein read?
Answer: Its fluorescence, % of fluorescein is 0.101% [at 18.6 µM].

Question: For `C1CCN2C[C@@H]3C[C@@H](CN4CCCC[C@@H]34)[C@H]2C1`, which fluorescence, % of fluorescein is on record?
Answer: Its fluorescence, % of fluorescein is -0.0731% [at 18.6 µM].

Question: For `CC(C)(C)NCCO`, which outcome is on record?
Answer: The outcome was “inactive”.

Question: For `Cc1ccccc1N1CCN(CCc2nnc3n2CCCC3)CC1`, which outcome is on record?
Answer: Its outcome is “inactive”.

Question: For `CC1=NN(c2ccc(S(=O)(=O)O)cc2)C(=O)C1N=Nc1ccccc1` (stereo not given), which outcome is on record?
Answer: The outcome was “inactive”.

Question: For `O=C1NC2NC(=O)NC2N1` (stereo not given), which outcome is on record?
Answer: The outcome was “inactive”.

Question: For `CC(C)(C)c1ccc(C=O)cc1`, which outcome is on record?
Answer: The outcome was “inactive”.

Question: Which outcome does the source give for `CNCc1ccccc1` here?
Answer: Its outcome is “inactive”.

Question: Which outcome does the source give for `Cc1ccc(S(=O)(=O)NC(=O)NC2CCCCCCC2)cc1` here?
Answer: Its outcome is “inactive”.

Question: For `CCOC(=O)CCCCCCCCC(=O)OCC`, which outcome is on record?
Answer: The outcome was “inactive”.

Question: For `CN[C@@H]1[C@@H](O)[C@@H](O[C@@H]2[C@H](O)[C@H](O[C@H]3OC(CN)=CC[C@H]3N)[C@@H](N)C[C@H]2N)OCC1(C)O` (stereo not given in full), which outcome is on record?
Answer: The outcome was “inactive”.

Question: For `C=C[C@@H](C)CCC=C(C)C`, which outcome is on record?
Answer: Its outcome is “inactive”.

Question: For `CCNC(=O)NCCCOc1cccc(CN2CCCCC2)c1`, which outcome is on record?
Answer: The outcome was “inactive”.

Question: For `CCCCOC(=O)[C@@H](C)Oc1ccc(Oc2ccc(C(F)(F)F)cn2)cc1`, which outcome is on record?
Answer: Its outcome is “inactive”.

Question: With `CC(=O)OCCCc1ccccc1` as the molecule, how does the outcome read?
Answer: The outcome was “inactive”.

Question: For `O=C(O)/C=C/c1ccccc1`, which outcome is on record?
Answer: Its outcome is “inactive”.

Question: With `C=C(C)C(=O)OCCCCCCOC(=O)C(=C)C` as the molecule, how does the outcome read?
Answer: The outcome was “inactive”.

Question: With `C=CCOc1c(Br)cc(Br)cc1Br` as the molecule, how does the outcome read?
Answer: Its outcome is “inactive”.

Question: Which outcome does the source give for `C=CCOCC(O)CCl` (stereo not given) here?
Answer: Its outcome is “inactive”.

Question: For `CCC(C)N` (stereo not given), which outcome is on record?
Answer: Its outcome is “inactive”.

Question: For `Nc1cc(S(=O)(=O)O)ccc1S(=O)(=O)O`, which outcome is on record?
Answer: The outcome was “inactive”.

Question: For `CC(=O)OC(C)(C)Cc1ccccc1`, which outcome is on record?
Answer: The outcome was “inactive”.

Question: With `OCCCCCCCl` as the molecule, how does the outcome read?
Answer: The outcome was “inactive”.

Question: With `CCOc1ccc(NC(=O)OC(C)C)cc1OCC` as the molecule, how does the outcome read?
Answer: The outcome was “inactive”.

Question: Which outcome does the source give for `CC1=CC[C@H](CC=O)C1(C)C` here?
Answer: The outcome was “inactive”.
